Assay outcomes as filed in PubChem.
Rab9 promoter act = activates the Rab9 promoter; Huh7 Rab9 promoter-luciferase reporter, luminescence, 24 h; AID 485297; actives 2.8% (n = 320,000); Potency, µM (doses to about 9.22 µM), inactives show top-dose activation, negative = inhibition, most hits filed as activators; note: % of control where 0% means no effect; nearly all actives have a fitted effect of over 60% in size
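Cells were plated at 1500 per well in reduced-serum medium with 10% FBS and left 2 h. Compound in DMSO was then added for 24 h at 37 °C. Reporter signal was read by luminescence after 10 min with luciferase detection reagent.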
ELG1 genotox = induces genotoxicity in HEK293T cells with luciferase-tagged ELG1; AID 504466; HEK293T ELG1-luciferase reporter, luminescence, 16 h; actives 1.3% (n = 330,000); Potency, µM (top dose mostly 46 µM), inactives show at the top dose activity change, positive = activation, hits mostly activators; note: % of control where 0% means no effect; nearly all actives have a fitted effect of over 60% in size
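Luminescence read-out: rising ELG1-luciferase signal, reflecting elevated ELG1 protein under genetic stress, flags genotoxic compounds. Cells were treated for 16 hr at 37 °C before ONE-Glo detection.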
Luc counter = blocks Kinase-Glo luciferase, a counter-screen artifact | actives 0.28% (n = 200,000) | Potency, µM (titrated, usually from 38.3 µM), for inactives: top-dose activity change, negative = inhibition, hits mostly inhibitors | Q27757 | Kinase-Glo luciferase, ATP luminescence, 8 min | AID 1379; note: % is set by controls: 0 for no effect and ±100 for the full control effect; nearly all actives have a fitted effect of over 60% in size
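Kinase-Glo luciferase light output from ATP and luciferin was measured with 10 uM ATP, within the enzyme's linear range. Buffer: 50 mM imidazole pH 7.2, 50 mM KCl, 7 mM MgCl2, 0.01% Tween 20, 0.05% BSA; luminescence read after 8 min at ambient temperature.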
NPC1 prom act = NPC1 promoter activation; Huh7 NPC1 promoter luciferase reporter, 24 h; Potency, µM (series often up to 9.22 µM), for inactives: at the top dose activation, usual class: activators; actives 2.4% (n = 320,000); AID 485313; note: % of control where 0% means no effect; nearly all actives have a fitted effect of over 60% in size
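Luminescence read-out of NPC1 promoter-driven luciferase in stably transfected Huh7 cells; compounds delivered in DMSO and left 24 h at 37C, 5% CO2, qHTS titration format.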
FLuc counter = counter-screen for miR-21 project: firefly luciferase inhibitors or activators | P08659 | purified FLuc, Km substrates, luminescence inhibition | Potency, µM (titrated, usually from 57.5 µM), inactives show top-dose activity change, negative = inhibition, hits mostly inhibitors | actives 6.9% (n = 360,000) | AID 588342;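 note: plate controls were vehicle for no effect and reference inhibitor for full effect; nearly all actives have a fitted effect of over 55% in size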
Target sequence (P08659 whole entry, looked up): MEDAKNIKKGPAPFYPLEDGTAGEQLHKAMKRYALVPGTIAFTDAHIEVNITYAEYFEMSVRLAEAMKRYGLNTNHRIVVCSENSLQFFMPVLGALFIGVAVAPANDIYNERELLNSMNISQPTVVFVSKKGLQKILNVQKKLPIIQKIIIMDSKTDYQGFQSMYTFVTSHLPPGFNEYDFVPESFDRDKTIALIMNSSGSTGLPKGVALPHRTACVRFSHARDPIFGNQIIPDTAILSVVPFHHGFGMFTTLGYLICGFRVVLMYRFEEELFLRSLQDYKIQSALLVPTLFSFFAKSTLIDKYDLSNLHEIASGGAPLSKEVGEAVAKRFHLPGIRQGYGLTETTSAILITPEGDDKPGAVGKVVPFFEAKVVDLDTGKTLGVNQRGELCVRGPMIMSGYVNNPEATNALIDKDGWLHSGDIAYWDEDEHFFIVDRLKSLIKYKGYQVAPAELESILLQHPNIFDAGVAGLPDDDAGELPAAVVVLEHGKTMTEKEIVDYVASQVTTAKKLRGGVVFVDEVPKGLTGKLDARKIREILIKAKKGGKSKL
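Purified P. pyralis luciferase, 10 nM final, with Km-level 10 uM D-luciferin and 10 uM ATP in 50 mM Tris acetate pH 7.5, 10 mM Mg acetate, 0.01% Tween-20, 0.05% BSA; 6-point qHTS titration about 60 µM downward; luminescence read.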
SMN2 splice up = increases expression of the SMN2 splice variant. HEK293 SMN2-luciferase splicing reporter, luminescence, 30-36 h. AID 1458. Potency, µM (doses to about 46.1 µM), inactives show at the highest dose activity change, positive = activation, hits mostly activators. actives 2.8% (n = 210,000); note: % of control where 0% means no effect; nearly all actives have a fitted effect of over 55% in size
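HEK293 cells carry an SMN2 […]–luciferase reporter in which exon 7 inclusion puts luciferase in frame. Cells were plated 10-12 h before compound addition, then incubated 30-36 h at 37C. ONE-Glo luminescence was read; sodium butyrate at 4.5 mM final served as control.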
Numbers without * were called inactive; [ ] = dose if it differs, or a comment. Only some compounds are listed: those with a hit (about 7.5% of all), similar ones and a draw of the others. Calls come from the whole dose curve; as a rule, active = well fitted curve in the direction sought with a large enough effect; inconclusive = small, poorly fitted or top-dose-only effect, or another doubt; inactive = no such curve, though single readings can be large; an effect the other way counts as inactive or inconclusive. Potency is the fitted concentration of half-maximal effect.

For CN(C)S(=O)(=O)c1ccc(Cl)c(C(=O)NC2CCCCCCC2)c1 the results were Rab9 promoter act -6%, ELG1 genotox -7%, NPC1 prom act -2% and FLuc counter -1%.
Screening O=C(NCc1ccccc1F)c1ccc2ccccc2n1 returned Rab9 promoter act 0%, ELG1 genotox 4%, NPC1 prom act 3% and FLuc counter -15%.
For CC(=O)Nc1ccc(/C=C2\Sc3ccccc3C2=O)cc1 the results were Rab9 promoter act 13%, ELG1 genotox inconclusive, NPC1 prom act -6% and FLuc counter 0.38µM*.
Screening O=C(CCS(=O)(=O)c1ccccc1)Nc1ccc2c(c1)OCO2 returned Rab9 promoter act inconclusive, ELG1 genotox inconclusive, Luc counter -1%, NPC1 prom act inconclusive and FLuc counter 27µM*.
COc1ccc(-c2cc(C(=O)Nc3ccn(Cc4ccc(C)cc4)n3)no2)cc1OC was read as FLuc counter -2% and SMN2 splice up -2%.
For O=C(/C=C/c1cccc(F)c1)Nc1nccs1 the results were Rab9 promoter act 1.8µM*, ELG1 genotox inconclusive, Luc counter -2%, NPC1 prom act 2µM*, FLuc counter 9.5µM* and SMN2 splice up 11µM*.
`O=C(C1CCC1)N1CCc2cc(S(=O)(=O)NCc3ccc(F)cc3)ccc21` gave FLuc counter -1% and SMN2 splice up -8%.
For COc1cccc(C(=O)NCCOc2cc(C)cc(C)c2)c1 the results were Rab9 promoter act -4%, ELG1 genotox 2%, Luc counter 1%, NPC1 prom act 1%, FLuc counter inconclusive and SMN2 splice up -1%.
Screening O=C(Nc1ccc(N2CCCCC2)c(Cl)c1)c1ncn[nH]1 returned Rab9 promoter act 23%, ELG1 genotox inconclusive, Luc counter 1%, NPC1 prom act inconclusive and FLuc counter 6µM*.
COc1ccccc1NC(=O)c1cc2c([nH]c1=O)CC(C)(C)CC2=O was read as FLuc counter -14% and SMN2 splice up 12%.
Screening Cc1ccc2nc(-c3ccsc3)c(Nc3ccc(Cl)cc3)n2c1 returned FLuc counter -5% and SMN2 splice up -5%.
O=C(NCC1CCCN(C(=O)NCc2ccccc2)C1)c1ccc2c(c1)OCO2 (stereo unspecified) was read as Rab9 promoter act 22%, ELG1 genotox 1%, Luc counter -1%, NPC1 prom act -1% and FLuc counter inconclusive.
Screening CCC(C)N1CC(O)=C(c2nc3ccccc3[nH]2)C1=N (stereo unspecified) returned Rab9 promoter act inconclusive, ELG1 genotox inconclusive, Luc counter 2%, NPC1 prom act inconclusive, FLuc counter 17µM* and SMN2 splice up -6%.
Screening CC(Cc1cccs1)NC(=S)Nc1ccccc1 (stereo unspecified) returned Rab9 promoter act -9%, ELG1 genotox 1%, Luc counter -2%, NPC1 prom act 2%, FLuc counter -16% and SMN2 splice up -28%.
Screening COc1cc(C(=O)Nc2ccc(C)cn2)ccc1OCC(=O)N1CCOCC1 returned Rab9 promoter act 2%, ELG1 genotox 7%, NPC1 prom act 2% and FLuc counter 17µM*.
For CCCn1c(C)cc(/C=C(\C#N)C(=O)OCC(=O)NC(=O)NCC)c1C the results were Rab9 promoter act -7%, ELG1 genotox 3%, Luc counter 18%, NPC1 prom act 0%, FLuc counter 12µM* and SMN2 splice up 6%.
Screening CC(=O)Oc1ccc2occ(-c3ccccc3)c2c1 returned Rab9 promoter act -2%, ELG1 genotox -4%, NPC1 prom act inconclusive and FLuc counter 19µM*.
Screening Cc1ccc(S(=O)(=O)N2CCCCC2)cc1NC(=O)c1ccc2ccccc2n1 returned Rab9 promoter act 13%, ELG1 genotox 0%, Luc counter 2%, NPC1 prom act 9%, FLuc counter 27µM* and SMN2 splice up 11%.
CC(=O)c1cc(-c2ccc(F)cc2)n(CC(=O)NCc2ccc(C)cc2)c1C was read as FLuc counter 5%.
Screening CC1CCCN(c2nc3ccsc3c(=O)s2)C1 (stereo unspecified) returned Rab9 promoter act inconclusive, ELG1 genotox 13µM*, Luc counter -2%, NPC1 prom act inconclusive, FLuc counter 15µM* and SMN2 splice up 22µM*.
O=[N+]([O-])c1ccc(Sc2ncc3ccccn23)nc1 was read as Rab9 promoter act -1%, ELG1 genotox -6%, NPC1 prom act -2% and FLuc counter 2%.
Screening Cc1ccc(O)c(NC(=O)c2cc(-c3ccccc3Cl)on2)c1 returned Rab9 promoter act inconclusive, ELG1 genotox 16µM*, NPC1 prom act inconclusive and FLuc counter inconclusive.
Cc1ccnc(NC(=S)NC(=O)/C=C/c2ccc(Cl)cc2)c1 was read as Rab9 promoter act -1%, ELG1 genotox 4%, Luc counter 1%, NPC1 prom act 2%, FLuc counter inconclusive and SMN2 splice up 2%.
Screening COc1ccc(C2=NN(C(C#N)c3ccc(OC)cc3)C(c3ccccc3)C2)cc1 (stereo unspecified) returned Rab9 promoter act inconclusive, ELG1 genotox inconclusive, Luc counter -3%, NPC1 prom act inconclusive, FLuc counter 24µM* and SMN2 splice up inconclusive.
Cc1cc2ncn(C(=O)c3ccc(F)cc3)c2cc1C was read as Rab9 promoter act -4%, ELG1 genotox 2%, NPC1 prom act 2% and FLuc counter 13µM*.
For O=C(CCCn1c(=O)c2cccn2c2cccnc21)Nc1ccccc1C(F)(F)F the results were FLuc counter -2%.
Cc1ccc(-n2[nH]c(C)c(C=Nc3ccc(S(=O)(=O)Nc4nccs4)cc3)c2=O)cc1C was read as Rab9 promoter act 0%, ELG1 genotox 9%, Luc counter -26%, NPC1 prom act -1%, FLuc counter 19µM* and SMN2 splice up 28%.
O=C(Nc1nnc(-c2ccccc2Cl)o1)c1nc2ccccc2s1 was read as Rab9 promoter act -2%, ELG1 genotox inconclusive, Luc counter 1%, NPC1 prom act -1%, FLuc counter -5% and SMN2 splice up 10%.
For Clc1ccc(-c2cn3c(n2)SCC3)cc1 the results were Rab9 promoter act 1.4µM*, ELG1 genotox 15%, Luc counter -4%, NPC1 prom act 1.8µM*, FLuc counter 19µM* and SMN2 splice up 11µM*.
`COc1ccc(-c2csc(Nc3ccc(S(N)(=O)=O)cc3)n2)cc1OC` gave Rab9 promoter act -2%, ELG1 genotox -14%, NPC1 prom act -12% and FLuc counter -17%.
Screening Cc1[nH]c2ccccc2c1-c1cc(-c2cc(-c3c(C)[nH]c4ccccc34)on2)no1 returned Luc counter 0%[7.66 µM] and SMN2 splice up -4%[9.22 µM].
